Measurements from ChEMBL document CHEMBL3988442, “University of Dundee, Small-Polar-MMV Screening Library” (2021).
The whole screen tested about 85,000 compounds, of which about 440 (0.52%) showed an effect of 50% or more. Only a selection was taken, and strong results are over-represented in it overall.

Assay: In vitro enzyme assay to detect hydrolysis of chlorophenol red-beta-D-[…] directly proportional to the number of Toxoplasma stably expressing beta-galactosidase
Type: functional, organism-based, Toxoplasma gondii
Set-up: scale not given: in the data most compounds retested in dose-response had high values

| Structure (SMILES) | Percent Effect (50 µM) [%] | Percent Effect (10 µM) [%] |
| --- | --- | --- |
| O=C1CC(c2cccnc2)=NCCN1 | 42.08 |  |
| Cc1cc(C2CCCN2)on1 (centres undefined) | -7.97 |  |
| O=C1C[C@H]2CC[C@@H](CN1)N2C1CSCCSC1 |  | -1.323 |
| COc1ccc(C)cc1CC(=O)N1CCN(C)CC1 | 93.86 |  |
| COCCN1CCN(c2ccc(OC)cc2)CC1 | -4.401 |  |
| NC1CCN(CC(F)F)C1 (centres undefined) | -7.731 |  |
| COCCN1C(=O)CC[C@@H]2[C@@H]1CCN2Cc1c(C)noc1C.O=C(O)C(F)(F)F |  | 17.34 |
| Cc1cnc(N2CCNCC2)s1 | 5.738 |  |
| NCCC1CSc2ccccc2O1 (centres undefined) | 65.01 |  |
| NC1CCN(CC(F)F)CC1 | 56.61 |  |
| CC[C@@H]1N(Cc2ccncc2)CCC[C@]12CCC(=O)N2C.O=C(O)C(F)(F)F.O=C(O)C(F)(F)F |  | -4.695 |
| c1nc(N2CCOCC2)nc2c1COCC21CCN(CC2CC2)C1 (centres undefined) |  | 63.85 |
| NCCc1ccc(C(F)(F)F)cn1 | -0.7951 |  |
| CN[C@@H]1CCO[C@H]1c1cccnc1 | -18.11 |  |
| CC(C)(C)OC(=O)NC1CC2(CNC2)C1 | -10.31 |  |
| N#Cc1ccccn1 | -5.392 |  |
| O=C(N[C@H]1COC[C@@H]1N1CCCC1)c1c[nH]nc1C1CCCCC1 |  | 7.68 |
| Cc1nc(CO[C@H]2CN(Cc3ccccn3)[C@@H]3CCCO[C@H]23)cs1.O=C(O)C(F)(F)F.O=C(O)C(F)(F)F |  | 12.48 |
| CCc1cnc(N2CCNCC2)s1 | 54.04 |  |
| COCCN1CCC2(COCc3cnc(N4CCOCC4)nc32)C1.O=C(O)C(F)(F)F (centres undefined) |  | -0.4992 |
| CN(CC(N)=O)C1Cc2ccccc2C1 | -5.488 |  |
| C[C@@H]1CN(Cc2ccsc2)C[C@]12CCN(Cc1cccnc1)C2=O.O=C(O)C(F)(F)F.O=C(O)C(F)(F)F |  | -1.478 |
| Fc1cnc(N2CCC3(CC2)CN(Cc2cccs2)CCO3)nc1.O=C(O)C(F)(F)F.O=C(O)C(F)(F)F |  | 21.36 |
| COCCNC(=O)[C@H]1C[C@@H]2CCN(Cc3ccncc3)C[C@H]2O1.O=C(O)C(F)(F)F.O=C(O)C(F)(F)F |  | 3.499 |
| CN1CCN(c2cccc(C#N)n2)CC1 | 4.938 |  |
| CN(C)c1ncc2c(n1)C1(CCN(CC3CC3)C1)COC2.O=C(O)C(F)(F)F (centres undefined) |  | -3.49 |
| Cc1ncc(C(=O)N2C[C@@H]3CCCN[C@@H]3C2)c(C)n1 | 63.53 |  |
| NCCc1ccsc1 | 4.76 |  |
| Cc1ncc(C(=O)N2C[C@@H]3CCCN[C@@H]3C2)cn1 | -7.245 |  |
